From PubChem
14-3-3g Raf = alters human 14-3-3 gamma binding to Raf peptide; P61981; FP, 14-3-3gamma / TMR-pS259-Raf peptide binding; inhibition, % at 40 µM; hit rate 0.19% among 160,000; in the data active = inhibition above about 30%;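 note: 0% = protein plus tracer without compound and 100% = blank with tracer alone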
Target sequence (P61981 whole entry, looked up): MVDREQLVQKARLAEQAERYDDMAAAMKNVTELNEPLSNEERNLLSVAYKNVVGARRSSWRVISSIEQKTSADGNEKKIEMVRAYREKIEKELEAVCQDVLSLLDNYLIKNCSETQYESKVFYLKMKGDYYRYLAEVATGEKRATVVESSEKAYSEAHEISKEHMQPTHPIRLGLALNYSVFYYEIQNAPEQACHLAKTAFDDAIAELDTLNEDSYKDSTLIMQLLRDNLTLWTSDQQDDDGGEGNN
An asterisk follows results filed as active; + = active, no number. This excerpt belongs to a sample that is enriched for hits.

SMILES	14-3-3g Raf
CCn1c2ccc(Cl)cc2c2nc3ccccc3nc21	-7
O=C(Nc1ccc(N2CCCCC2)cc1)c1ccc(Cl)cc1	-34
Cc1c(C(=O)NCc2ccccn2)oc2ccc(S(=O)(=O)N3CCOCC3)cc12	129*
COc1ccc2c3c(cccc13)C(=O)c1ccccc1-2	32*
CCOc1cc(C2C3=C(CC(C)(C)CC3=O)Nc3ccccc3N2C(=O)CC)ccc1O (stereo unspecified)	5
Fc1ccccc1C1C=C(c2cccc(Br)c2)Nc2nc3ccccc3n21 (stereo unspecified)	-11
CCCCC1(C(=O)OCC)CC(CN2CCOCC2)OC1=O (stereo unspecified)	54*
Cc1ccccc1-n1nc([N+](=O)[O-])c(N2CCCCCC2)[n+]1[O-]	1
COC(=O)CC1SC(=O)NC1=Nc1ccc(O)cc1 (stereo unspecified)	-6
CCOc1ccc([N+](=O)[O-])cc1C1Nc2ccccc2-c2nnc(SC)nc2O1 (stereo unspecified)	38*
CCCCOc1ccc(C(=O)Nc2ccc(O)c(-c3nc4ccccc4s3)c2)cc1	-4
CN1C(=O)c2ccccc2C(C(=O)NCCN2CCN(c3cccc(Cl)c3)CC2)C1c1cn(C)c2ccccc12 (stereo unspecified)	-7
Cc1ccc(CNC(=O)C(NS(=O)(=O)c2cccs2)c2ccccc2)cc1 (stereo unspecified)	-49
COc1ccc(-n2c(=S)[nH]c3cc(C(=O)NCc4ccc5c(c4)OCO5)ccc3c2=O)c(OC)c1	-7
CCc1c(C)nc(SCC(=O)c2ccc(Br)cc2)c(C#N)c1C	1
Fc1ccc(-c2cnc3ccccc3n2)cc1	-9
CCC(=O)N1CCc2cc(Br)cc(S(=O)(=O)N3CCCC(C(=O)N4CCN(Cc5ccc6c(c5)OCO6)CC4)C3)c21 (stereo unspecified)	-21
O=C(O)Cn1c2ccccc2c2nn3cc(-c4ccccc4)nc3nc21	119*
O=C(CN1C(=O)c2ccccc2C1=O)NCc1ccccn1	14
Cc1sc2ncn(CC(=O)NCCCN3CCOCC3)c(=O)c2c1S(=O)(=O)N1CC(C)CC(C)C1 (stereo unspecified)	-3
O=[N+]([O-])c1ccc(-c2csc(SCC=Cc3ccccc3)n2)cc1	-4
O=C(O)CCCNc1cc(N2CCCCCC2)c2noc3c2c1C(=O)c1ccccc1-3	67*
CCOC(=O)C1=C(C)NC2=C(C(=O)CC(C)(C)C2)C1c1ccccc1C(F)(F)F (stereo unspecified)	13
Cc1nc(N=Nc2ccc(S(=O)(=O)O)cc2S(=O)(=O)O)c(COP(=O)(O)O)c(C=O)c1O	35*
O=C(CN1CCN(Cc2ccccc2Cl)C1=O)NCc1cccnc1	-5
SMILES	14-3-3g Raf
CCC(=O)N1c2ccc(S(=O)(=O)NCc3ccc(C)cc3)cc2CC1C (stereo unspecified)	5
CSc1nnc2c(n1)OC(c1ccccc1Br)Nc1ccccc1-2 (stereo unspecified)	41*
Cc1nc2nc(-c3ccc(Br)cc3)cn2nc1C	-127
CC1(C)CC(=O)c2sc(N3CCCCC3)nc2C1	1
Cc1sc2ncn(CC(=O)N3CCN(c4ccc(F)cc4)CC3)c(=O)c2c1C	-4
O=C1CN(S(=O)(=O)c2ccc(F)cc2)CC(=O)N1CCc1ccccc1	-6
O=C(Nc1ccc(Br)cc1)c1ccc(F)c(S(=O)(=O)N2CCN(c3ccc(F)cc3)CC2)c1	-6
Cc1ccc(CNC(=O)c2ccc3c(=O)[nH]c4c(C(=O)NC5CCCC5)sc(=S)n4c3c2)cc1	-15
Brc1ccc(C2Nc3ccc(Br)cc3C(c3ccccc3)O2)cc1 (stereo unspecified)	1
O=C1c2ccccc2-c2nc(-c3ccccc3)cc3cccc1c23	-14
CC(C(=O)N1CCOCC1)N1C(=O)c2ccccc2C1=O (stereo unspecified)	-5
O=C(Nc1cc(C(F)(F)F)ccc1Cl)c1cc(S(=O)(=O)N2CCc3ccccc32)ccc1F	-2
COc1cccc(C2C(C(=O)OC(C)C)C(=O)CC(C)(O)C2C(=O)OC(C)C)c1 (stereo unspecified)	-1
Cc1ccc(S(=O)(=O)Nc2cc(C(=O)NCCc3ccccc3)ccc2N2CCCC2)cc1	-21
O=C1NC(=O)C2C1ON(c1ccccc1)C2c1ccccc1 (stereo unspecified)	-4
O=c1cc(CSc2nc(Nc3ccc(F)cc3)c3ccccc3n2)nc2ccc(Cl)cn12	-20
CC(=O)[C@]1(O)Cc2c(O)c3c(c(O)c2[C@@H](O[C@H]2C[C@H](N)[C@H](O)[C@H](C)O2)C1)C(=O)c1ccccc1C3=O	117*
O=C(NCC1COc2ccccc2O1)c1cnc(N2CCN(c3ccccn3)CC2)c2ccccc12 (stereo unspecified)	0
CC(NC(=O)c1ccc2c(c1)OCCO2)C12CC3CC(CC(C3)C1)C2 (stereo unspecified)	-3
Oc1ccc2ccccc2c1C=Nc1cccc2ccccc12	-45
O=C(O)c1ccccc1C1=Nc2ccc(O)cc2Oc2cc(O)ccc21	123*
Cc1nc2nc(Cc3ccccc3)[nH]n2c(=O)c1Cc1ccccc1	50*
CCOc1ccc(-n2c(=O)c3c4c(sc3n(CC(=O)NC3CCCC3)c2=O)CCCC4)cc1	-7
O=C(O)CCCNc1cc(N2CCN(c3cccc(C(F)(F)F)c3)CC2)c2noc3c2c1C(=O)c1ccccc1-3	-123
COC(=O)c1ccccc1N1C(=O)c2ccc(C)cc2C1=O	-5
SMILES	14-3-3g Raf
Cc1cccc(C)c1N(C)S(=O)(=O)c1ccc2[nH]cc(C(=O)NCc3ccccn3)c(=O)c2c1	44*
COC(=O)C1=C(C)NC2=C(C(=O)CC(c3ccccc3OC)C2)C1c1cccc([N+](=O)[O-])c1 (stereo unspecified)	-2
CN(C)CCOC(=O)C12CC3CC(c4ccccc4)(C1)CC(c1ccccc1)(C3)C2	1
Cc1c(C(=O)NCc2cccs2)oc2ccc(S(=O)(=O)N3CCOCC3)cc12	-2
Nc1cc2c3c(cccc3n1)C(=O)c1ccccc1-2	73*
COc1ccc(-n2c(=O)c3ccccc3n(CC(=O)NC3CCCC3)c2=O)cc1OC	-7
O=C1c2ccccc2-c2ccc(Br)c3cccc1c23	-1
O=C(c1cccs1)N1CC(=O)N(CCc2ccccc2)C(=O)C1	-33
NC(=O)c1ccc(N2CCCCC2)c(N2C(=O)CCC2=O)c1	-1
Cc1nc2nc(-c3ccccc3)[nH]n2c(=O)c1Cc1ccccc1	-15
Cc1cc(N)c2ccccc2n1	-2
CCN(C(=O)CCN1C(=S)NC(C)(C)CC1C)c1ccc(C)c(C)c1 (stereo unspecified)	51*
O=C1CCCN2N=C(SCc3ccc(Cl)cc3)SC2=N1	-5
Cc1c(C(=O)NCc2ccco2)oc2ccc(S(=O)(=O)N3CCOCC3)cc12	-1
O=C(CN1C(=O)c2ccc([N+](=O)[O-])cc2C1=O)Nc1ccc(O)cc1C(=O)O	37*
CCCCN(C)C(=O)c1c[nH]c2ccc(S(=O)(=O)N(C)c3ccccc3CC)cc2c1=O	-7
CC(=O)Nc1ccc(NCc2ccc([N+](=O)[O-])cc2)cc1	-4
COc1ccc2nc(N3CCCC(C(=O)NCCCN4CCCCC4C)C3)sc2c1 (stereo unspecified)	-6
C=CCN(CC=C)C(=O)C[n+]1cccc(C(N)=O)c1	1
Cn1nnc2cc(C(=O)Nc3cccnc3)ccc21	3
Cn1c(SCC(=O)NC2CCCC2)nnc1-c1c[nH]c2ccccc12	-12
Cc1ccc(S(=O)(=O)Nc2cc(C(=O)NCCc3ccccc3)ccc2N2CCCCC2)cc1	0
O=c1[nH]c2ccc([N+](=O)[O-])cc2nc1Cc1ccccc1Cl	-10
